PubChem BioAssay (NCI)
Where “and” joins values, the source holds several entries; their conditions need not be identical. Equal entries are not always repeated. The panel holds about 83,000 compounds, 20% with a hit somewhere; the sample as a whole holds those more often.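 96-well plates, one dose, 48 hours. Percent growth reported; active if below 10.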 Values without a mark were called inactive. Calls of active or inactive are those of the source.

The compounds below were run on UO-31 renal (assay: NCI-60 one-dose screen, 48 h (100 = growth as untreated, 0 = no growth, -100 = all killed)). Settings: 100 µM.

Structure (SMILES)	growth
COc1ccc(C(=O)/C=C/c2ccc(OCc3cccc(C(F)(F)F)c3)c(OC)c2)cc1OC	24.6%
CCN(Cc1ccccc1)c1ccc(/C=C2\COc3ccccc3C2=O)cc1	18.6%
COc1ccc(C(=O)/C=C/c2ccc(OCc3ccc(Cl)cc3)cc2)cc1OC	41.4%
CC(=O)/C=C/c1ccc(OCc2ccc(C(C)(C)C)cc2)cc1	14.8%
O=C(/C=C/c1cccc(Oc2ccc(Cl)cc2)c1)c1ccccc1	-99.8% (active)
CC(=O)/C=C/c1ccc(OCc2ccc(Cl)cc2)cc1	21%
CC(=O)/C=C/c1ccc(N(CCO)Cc2ccc(C(C)(C)C)cc2)cc1	-100% (active)
CC(=O)/C=C/c1ccc(N(C)Cc2ccc(C(C)(C)C)cc2)cc1	-100% (active)

Each compound was assayed on TK-10 renal in the same assay as above. Settings: 10 µM.

Structure (SMILES)	growth
COc1ccc(C(=O)/C=C/c2ccc(OCc3cccc(C(F)(F)F)c3)c(OC)c2)cc1OC	117%
CCN(Cc1ccccc1)c1ccc(/C=C2\COc3ccccc3C2=O)cc1	119%
CC(=O)/C=C/c1ccc(OCc2ccc(C(C)(C)C)cc2)cc1	111%
O=C(/C=C/c1cccc(Oc2ccc(Cl)cc2)c1)c1ccccc1	105%
CC(=O)/C=C/c1ccc(OCc2ccc(Cl)cc2)cc1	77.6%
CC(=O)/C=C/c1ccc(N(C)Cc2ccc(C(C)(C)C)cc2)cc1	115%
CC[C@]12CN3CCc4c([nH]c5ccccc45)[C@@](C(=O)OC)(c4cc5c(cc4OC)N(C)[C@H]4[C@@](O)(C(=O)OC)[C@H](OC(C)=O)[C@]6(CC)C=CCN7CC[C@]54[C@@H]76)CC(C3)[C@H]1O2 (stereo partly drawn)	27.6%

Same assay, conditions: 10 µM unless noted

Structure (SMILES)	growth
CN(C)CCCn1c2nc(=O)[nH]c(=O)c-2nc2cc(Cl)c(Cl)cc21	80.5%
C=C(CNCCc1ccc(O)cc1)[C@@H]1CC[C@]2(CO)CC[C@]3(C)[C@H](CC[C@@H]4[C@@]5(C)CCC(NCCc6ccc(O)cc6)C(C)(C)[C@@H]5CC[C@]43C)[C@@H]12 (stereo partly drawn)	-92.6% (active)
O=C1/C(=C/c2cn(-c3ccccc3)nc2-c2ccccc2)SC(=S)N1c1ccc(Cl)cc1	91.8%
CCCNNC(=O)/C=C/c1ccc(CNCCc2c(C)[nH]c3ccccc23)cc1	-16.2% [2.5 µM] (active)
C=CCNC(=O)Cc1c(-c2ccc(OC)cc2)oc2c(OC)c3c(c(OC)c12)OCO3	110%
CC1=C2[C@@H](CC1)[C@]1(C)O[C@@](C(C)C)(C[C@H]1OC(=O)CO)[C@H]2OC(=O)C1CC1c1ccccc1 (stereo partly drawn)	88%
O=C([C@H]1C[C@H]1c1ccc(S(F)(F)(F)(F)F)cc1)N1CCN(c2cc(Cl)ccc2C(F)(F)F)CC1	93.6%
O=C(Cc1ccc(F)cc1)c1ccccc1	104%
COc1cc2cc(NCc3ccncc3)nc(C)c2cc1OC	83.5%
CN1Cn2c(ccc2C(F)(F)F)C(=O)CS1(=O)=O	103%
O=C1C=C(Nc2ccccc2)c2ncccc2C1=O	-96.9% (active)
C=C1C(=O)O[C@H]2[C@H]1CC/C(COC(=O)NCc1ccc(Cn3c(=O)sn(CCCI)c3=O)cc1)=C\CC[C@@]1(C)O[C@@H]21	0.113% (active)
COc1ccc(Cn2cc(C(=O)Nc3cccnc3Nc3ccccc3)nn2)cc1	95.1%
NNCCc1ccccc1	118%
CCN(CC)CC#CCOC(=O)[C@]1(C)CCC[C@]2(C)c3ccc(C(C)C)cc3CC[C@@H]12	102%
COc1cc2c(cc1OCCCOC1=C=C=C(c3ccc4c(c3)c3cc(-c5ccc(OCCCOc6cc7c(cc6OC)C(=O)N6CCC[C@H]6C=N7)cc5)ccc3n4S(=O)(=O)c3ccc(C)cc3)C=C1)N=C[C@@H]1CCCN1C2=O	221%
O=C(CCl)N(O)c1ccc(/C=C/c2ccccc2)cc1	89.7% and 81.1%
COc1cc(/C=C/C(=O)c2ccc(NC(=O)CSc3nnc(-c4cc(-c5ccccc5)nc5ccccc45)n3-c3ccccc3)cc2)cc(OC)c1OC	109%
Nc1[nH]nc(Nc2ccccc2)c1-c1nc2ccccc2s1	23%
C[C@]12CCc3c(ccc4cc(O)ccc34)[C@@H]1C[C@H](O)[C@@H]2O	110%
Cn1cc(-c2csc(-c3cn(CCOC(N)=O)c4ccccc34)n2)c2cccnc21	82.6%
C=C(CN1CC=CCC1)[C@@H]1CC[C@]2(COC(C)=O)CC[C@]3(C)[C@H](CC[C@@H]4[C@@]5(C)CC[C@H](O)C(C)(C)[C@@H]5CC[C@]43C)[C@@H]12	113%
C/C=C(/C)C(=O)O[C@@H]1CC(C)(C)CC2C34OC(=O)[C@@]21CC[C@@]3(C)[C@]1(C)CCC2C(C)(C)C(=O)CC[C@]2(C)C1C[C@@H]4Cl (stereo partly drawn)	87.2%
CC1=CC=C(NC(=O)/C=C/c2ccccc2)CC1Nc1nccc(-c2cccnc2)n1 (stereo not drawn)	107%
COc1ccc(-c2[nH]c3ccccc3c2-c2ccc(OC)cc2)cc1	87.4%
CCCCC1=C(Br)C(=O)c2nc(C)ccc2C1=O	115%
Nc1ncc(-c2ccc3ncnc(N4CCc5ccc(Cl)cc54)c3c2)cc1C(F)(F)F	-3.58% (active)
COc1ccc(-c2nnc3n(C)c(=O)c4ccccc4n23)cc1O	51.4%
